“And” between values parts separate entries of the source, which are not always exact repeats. Equal entries are not always repeated. Results filed as inconclusive are left out. A call without a number means that no potency is given here. The source made the active and inactive calls. Unless noted, the call rests on the fitted dose curve; in most records, active means well fitted curve in the direction sought with a large enough effect; inconclusive means small, poorly fitted or top-dose-only effect, or another doubt; inactive means no such curve, though single readings can be large; an effect the other way counts as inactive or inconclusive.
What was measured:
[1] = biological target: Voltage-gated inwardly rectifying potassium channel KCNH2 (Homo sapiens) (UniProt Q12809); test: qHTS Assay for Small Molecule Inhibitors of the Human hERG Channel Activity (AID 588834);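 further: lower thallium flux fluorescence means stronger hERG block; nearly all actives have a fitted effect of over 50% in size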; further: potency means the concentration at half of the fitted maximal effect
How it was run: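 U2OS cells transduced with hERG via BacMam (MOI ~100), plated 2000/well, loaded with FluxOR thallium dye, compound ~10 min, then stimulation buffer; fluorescence decrease read kinetically; AC50 from Hill fits.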

[2] = biological target: Luciferin 4-monooxygenase (Photinus pyralis) (UniProt P08659); test: Biochemical firefly luciferase enzyme assay for NPC (AID 624030); further: nearly all actives have a fitted effect of over 70% in size; further: potency means the concentration at half of the fitted maximal effect
How it was run: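 Direct inhibition of firefly luciferase enzyme (10 nM final, 50 mM Tris Acetate) assessed by luminescence within 5 minutes. Percent activity scaled between DMSO and PTC124 positive control, with concentration-effect curves classified by fit quality and response.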

[3] = S16 Schwann cell viability assay (CellTiter-Glo assay) (AID 624031); further: nearly all actives have a fitted effect of over 70% in size; further: potency means the concentration at half of the fitted maximal effect
How it was run: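 Native S16 rat Schwann cells in DMEM/10% FBS without phenol red were incubated overnight, then exposed to compounds for 24 h at 37 °C/5% CO2. Viability was read as ATP luminescence (CellTiter-Glo), normalized to no-cell wells and DMSO (0%).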

[4] = S16 Schwann cell PMP22 intronic element firefly luciferase assay (AID 624032); further: nearly all actives have a fitted effect of over 30% in size; further: potency means the concentration at half of the fitted maximal effect
How it was run: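 Luciferase reporter of PMP22 intronic-element expression in stably transfected S16 rat Schwann cells, read by ONE-Glo luminescence after 24 h compound exposure at 37 C. Activity scaled between DMSO (0%) and positive-control PTC124; concentration-effect curves quality-classified.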

[5] = S16 Schwann cell PMP22 intronic element beta-lactamase assay (AID 624044; calls by dose curve; further: nearly all actives have a fitted effect of over 15% in size)
How it was run: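 Rat S16 Schwann cells with beta-Lac driven by a PMP22 intronic element, compound-treated 24 h at 37 °C. LiveBLAzer FRET B/G read: 460 nm normalized to potassium clavulanate vs DMSO; 535 nm FRET as viability; concentration-effect curves classified.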

Sequence of Voltage-gated inwardly rectifying potassium channel KCNH2 (Homo sapiens) (Q12809 whole entry, looked up): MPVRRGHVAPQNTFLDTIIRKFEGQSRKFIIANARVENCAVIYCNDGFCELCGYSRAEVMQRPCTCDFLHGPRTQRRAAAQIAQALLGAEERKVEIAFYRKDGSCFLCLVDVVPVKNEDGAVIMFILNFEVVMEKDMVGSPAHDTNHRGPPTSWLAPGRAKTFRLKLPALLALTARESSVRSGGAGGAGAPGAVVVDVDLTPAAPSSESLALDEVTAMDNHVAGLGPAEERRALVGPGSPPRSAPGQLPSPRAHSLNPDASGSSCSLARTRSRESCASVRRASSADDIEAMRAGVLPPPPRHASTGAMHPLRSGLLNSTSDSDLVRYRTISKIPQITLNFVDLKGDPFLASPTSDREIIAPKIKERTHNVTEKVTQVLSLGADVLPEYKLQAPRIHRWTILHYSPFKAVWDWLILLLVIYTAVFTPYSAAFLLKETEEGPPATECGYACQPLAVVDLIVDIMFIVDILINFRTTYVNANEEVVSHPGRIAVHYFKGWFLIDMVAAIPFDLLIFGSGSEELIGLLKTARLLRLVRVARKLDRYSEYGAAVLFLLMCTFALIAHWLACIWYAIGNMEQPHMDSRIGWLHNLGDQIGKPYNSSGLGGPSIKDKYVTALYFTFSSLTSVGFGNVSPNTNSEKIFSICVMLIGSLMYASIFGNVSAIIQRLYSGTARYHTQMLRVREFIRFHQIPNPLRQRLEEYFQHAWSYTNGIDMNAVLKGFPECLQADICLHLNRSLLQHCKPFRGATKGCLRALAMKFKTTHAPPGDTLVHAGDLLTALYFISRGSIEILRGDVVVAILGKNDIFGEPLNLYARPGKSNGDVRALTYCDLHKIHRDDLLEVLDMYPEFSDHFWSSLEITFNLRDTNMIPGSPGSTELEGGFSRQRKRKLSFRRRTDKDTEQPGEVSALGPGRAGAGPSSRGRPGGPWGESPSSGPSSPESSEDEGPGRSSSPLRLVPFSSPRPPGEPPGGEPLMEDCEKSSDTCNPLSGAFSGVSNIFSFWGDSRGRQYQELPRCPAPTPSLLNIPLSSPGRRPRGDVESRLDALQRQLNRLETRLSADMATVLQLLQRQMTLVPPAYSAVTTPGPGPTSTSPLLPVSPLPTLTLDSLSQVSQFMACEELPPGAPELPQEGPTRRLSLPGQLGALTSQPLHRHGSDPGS
Sequence of Luciferin 4-monooxygenase (Photinus pyralis) (P08659 whole entry, looked up): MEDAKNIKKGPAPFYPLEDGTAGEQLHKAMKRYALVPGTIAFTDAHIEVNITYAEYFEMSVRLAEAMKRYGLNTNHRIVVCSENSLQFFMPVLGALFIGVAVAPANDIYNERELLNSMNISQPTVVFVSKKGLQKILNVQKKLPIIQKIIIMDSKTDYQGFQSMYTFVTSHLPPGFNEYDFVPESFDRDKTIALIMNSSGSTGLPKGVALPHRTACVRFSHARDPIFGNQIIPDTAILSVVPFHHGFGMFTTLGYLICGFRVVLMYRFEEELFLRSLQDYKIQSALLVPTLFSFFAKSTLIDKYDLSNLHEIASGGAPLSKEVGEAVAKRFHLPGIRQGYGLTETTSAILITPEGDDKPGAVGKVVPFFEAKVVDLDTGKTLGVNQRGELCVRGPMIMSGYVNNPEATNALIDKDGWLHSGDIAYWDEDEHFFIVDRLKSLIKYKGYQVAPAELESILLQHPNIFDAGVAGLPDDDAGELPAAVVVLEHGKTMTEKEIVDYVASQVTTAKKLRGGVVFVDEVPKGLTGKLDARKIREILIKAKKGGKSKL

Compound | Potency [1] | Potency [2] | Potency [3] | Potency [4] | Potency [5]
CCN(CC)CCCC(C)Nc1c2ccc(Cl)cc2nc2ccc(OC)cc12 (stereo not given) | 14.1 µM (active) and 11.2 µM (active) |  |  |  | 
Cc1c(O)cccc1C(=O)N[C@@H](CSc1ccccc1)[C@H](O)CN1C[C@H]2CCCC[C@H]2C[C@H]1C(=O)NC(C)(C)C | inactive | inactive | inactive |  | 
O=C(O)COc1nn(Cc2ccccc2)c2ccccc12 | inactive | inactive | inactive |  | 
CCC(=O)c1ccc(O)cc1 | inactive | inactive | inactive |  | 
NC(CSCC(=O)O)C(=O)O (stereo not given) | inactive | inactive | inactive | inactive | 
Cc1c(Cl)cccc1Nc1ccccc1C(=O)O | inactive | 32.2 µM (active) | inactive | inactive | 
NC1CCN(c2cccc(Cl)n2)CC1 | inactive | inactive | inactive | inactive | 
CCOC(=O)[C@H](CCc1ccccc1)N[C@@H](C)C(=O)N1C(=O)N(C)C[C@H]1C(=O)O | inactive | inactive | inactive |  | 
O=C1NC(=O)[C@@]2(CCOc3ccc(F)cc32)N1 | inactive | inactive | inactive |  | 
O=C(O)CN1C(=O)c2cccc3cccc(c23)C1=O | inactive | inactive | inactive |  | 
CCCn1cnc2c1c(=O)n(CCCCC(C)=O)c(=O)n2C | inactive | inactive | inactive |  | 
Cc1cc(O)cc2c1O[C@](C)(CCC[C@H](C)CCC[C@H](C)CCCC(C)C)CC2 | inactive | inactive | inactive |  | 
COc1ccc(S(=O)(=O)Nc2nnc(CC(C)C)s2)cc1 | inactive | inactive | inactive | inactive | 
NS(=O)(=O)c1cc2c(cc1Cl)NC(CSCc1ccccc1)=NS2(=O)=O | inactive | inactive | inactive | inactive | 
CC(=O)Oc1c(C)c(C)c2c(c1C)CC[C@@](C)(CCC[C@H](C)CCC[C@H](C)CCCC(C)C)O2 | inactive | inactive |  |  | 
CC(=O)c1ccc2c(c1)N(CCCN(C)C)c1ccccc1S2 | 4.47 µM (active) | inactive | inactive | inactive | 
NCC(=O)CCC(=O)O | inactive | inactive | inactive | inactive | 
Nc1ccc(S(=O)(=O)NC(=O)c2ccccc2)cc1 | inactive | inactive | inactive |  | 
O=c1cc[nH]c(=O)[nH]1 | inactive | inactive | inactive |  | 
O=C(O)c1ccccc1-c1ccc(C(F)(F)F)cc1 | inactive | inactive | inactive | inactive | 
CC(=O)Oc1ccc(C2(c3ccc(OC(C)=O)cc3)C(=O)Nc3ccccc32)cc1 | inactive | inactive | inactive |  | 
CCCCCCCCCCCCCCCCCCOCC(O)CO (stereo not given) | inactive | inactive | inactive |  | 
Oc1cn2c(n1)Nc1ccc(Cl)c(Cl)c1C2 | inactive | inactive | inactive |  | 
O=C(Oc1ccccc1C(=O)O)c1ccccc1O | inactive | inactive | inactive |  | 
C#CCN(C)Cc1ccccc1 | inactive | inactive | inactive |  | 
COc1cc(C(=O)N2CCOCC2)cc(OC)c1OC | inactive | inactive | inactive |  | 

Compound | Potency [1] | Potency [2] | Potency [3] | Potency [4] | Potency [5]
Cc1cccc(C)c1NC(=O)CN(CC(=O)O)CC(=O)O | inactive | inactive | inactive | inactive | 
CN1CCCCC1CCN1c2ccccc2Sc2ccc(S(C)=O)cc21 (stereo not given) | inactive | inactive | inactive |  | 
C[C@H]1O[C@@H](n2cc(F)c(=O)[nH]c2=O)[C@H](O)[C@@H]1O | inactive | inactive | inactive | inactive | 
CCCOC(=O)c1ccccc1 | inactive | inactive | inactive |  | 
O=C1NS(=O)(=O)c2ccccc21 | inactive | inactive | inactive | inactive | 
O=c1cc(CO)occ1O | inactive | inactive | inactive |  | 
CC1=C(CC(=O)O)c2cc(F)ccc2/C1=C\c1ccc(S(C)=O)cc1 (stereo not given) | inactive | inactive | inactive |  | 
O=C(CCCN1CCN(c2ccccn2)CC1)c1ccc(F)cc1 | 5.01 µM (active) | inactive | inactive |  | 
NC(=O)NC(=O)Cc1ccccc1 | inactive | inactive | inactive |  | 
CC1(C)CO[C@@H](CC(=O)O)CN1 | inactive | inactive | inactive |  | 
CCCCc1ncc(/C=C(\Cc2cccs2)C(=O)O)n1Cc1ccc(C(=O)O)cc1 | inactive | inactive | inactive |  | 
O=C(O)[C@@H]1CSCN1 | inactive | inactive | inactive | inactive | inactive
COc1cc2[nH]c(=O)[nH]c(=O)c2cc1OC | inactive | inactive | inactive | inactive | 
CN1CCC[C@@H]1Cc1c[nH]c2ccc(CCS(=O)(=O)c3ccccc3)cc12 | 12.6 µM (active) | inactive |  | inactive | 
C[C@](N)(Cc1ccc(O)cc1)C(=O)O | inactive | inactive | inactive | inactive | 
OCc1cc(C(O)CNCCCCCCOCCCCc2ccccc2)ccc1O (stereo not given) | 4.47 µM (active) and 3.55 µM (active) |  | 20.3 µM (active) |  | inactive
CN(C)CCN(Cc1ccccc1)c1ccccn1 | 12.6 µM (active) | inactive | inactive | inactive | inactive
Nc1ccc(S(=O)(=O)Nc2ccccc2)cc1 | inactive | inactive |  | inactive | inactive
CC1(C)OC(=O)NC1=O |  | inactive |  |  | 
Oc1ccc(C(O)CNCCCCCCNCC(O)c2ccc(O)c(O)c2)cc1O (stereo not given) | inactive | inactive |  |  | inactive
CCOC(CN1CCN(CC(C)C(=O)c2ccccc2)CC1)c1ccccc1 (stereo not given) |  | inactive |  |  | 
Cn1cc[nH]c1=S | inactive | inactive | inactive | inactive | inactive
CCn1cc(C(=O)O)c(=O)c2cnc(N3CCNCC3)nc21 | inactive | inactive | inactive | 7.75 µM (active) | 
Nc1cc(=O)[nH]c(N)n1 |  | inactive |  |  | 
Cc1cc(N)c2ccccc2[n+]1CCCCCCCCCC[n+]1c(C)cc(N)c2ccccc21 | inactive | inactive |  | 3.46 µM (active) | 

From PubChem BioAssay (NCATS)
